Source: PubChem BioAssay (NCI)
Compounds without any hit were thinned out: in the full panel of roughly 79,000, 15% have a hit. Unmarked numbers belong to inactive results. The source made the active and inactive calls. No stated cut-off is given here; in the data, active means growth inhibition above about 70%; inactive means the rest.

assay: NCI Yeast Anticancer Drug Screen. Data for the rad50 strain (AID 155);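 further: 0% = growth of vehicle-only cultures of the same strain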; details: S. cerevisiae rad50 strain growth inhibition; at 50.0 µM; stronger effect = higher value
Procedure, shortened: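 Growth of the mutant yeast was measured after compound exposure and referenced to vehicle-treated cultures.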

SMILES | growth inhibition
CC(=O)N(C)N=Nc1ccc(C(F)(F)F)cc1 | -7.7%
O=c1oc2ccccc2cc1S(=O)(=O)c1ccc(Cl)cc1 | -0.9%
CCc1c([N+](=O)[O-])cc(C(C)(C)C)c(OC)c1[N+](=O)[O-] | -9.05%
O=C(NCCCCCCCCCCNC(=O)C12CC3CC(CC(C3)C1)C2)C12CC3CC(CC(C3)C1)C2 | -1.5%
O=C1C=CC(=NN=c2c3ccccc3oc3ccccc23)C=C1 | -11.3%
COCC/C=C\CN(C(C)C)C(C)C | -9.5%
Oc1ccc(-c2cc(-c3c(O)cc(O)cc3O)on2)cc1 | 4.25%
COc1ccc(-c2cc(=O)c3ccc(O)cc3o2)c(OC)c1OC | -4.7%
NC(=O)c1cc2ccccc2c2ccccc12 | 0.65%
CC(=O)Nc1ccc2c(c1)Cc1cccc(O)c1-2 | 0.65%
C/C(=N\NC(=S)NC(C)C)c1nc2ncccc2[nH]1 | -14.5%
COc1cc(C2c3cc4c(cc3[C@@H](Nc3ccc(C#N)cc3)C3COC(=O)[C@H]23)OCO4)cc(OC)c1O (stereo not given in full) | 87.5% (active)
CCCCCCC(C)OC(C)=O (stereo not given) | -15.6%
O=[N+]([O-])c1ccc(C=Nc2ccc3c(c2)Cc2ccccc2-3)cc1 | -7.7%
CCOC(=O)c1cnc2c(ccc3ncccc32)c1OCC | -12.2%
CC12CCCC3(CC(=O)C(C)(C)C3C(=O)C1)C2 (stereo not given) | -13.9%
NC(=S)NNC(=S)NC(=O)c1ccco1 | -39.8%
O=c1[nH]c(=O)n(C2OC(CO)C(O)C2O)cc1OCCCc1ccccc1 (stereo not given) | -23.1%
O=C(O)C(Cc1ccc2c(c1)CCC2)(Cc1ccc2c(c1)CCC2)C(=O)O | 26.9%
O=C(Oc1ccc(OC(=O)c2ccc([N+](=O)[O-])cc2)cc1)c1ccccc1 | 9.85%

SMILES | growth inhibition
CCCc1nnnn1C12CC3CC(CC(C3)C1)C2 | 30.6%
CC1CCC(C(C)C)=C(C2CCCCC2)C1 (stereo not given) | -2.15%
Cc1ccc2c(c1)CCCN2 | 7.2%
NC(=Nc1ccc([N+](=O)[O-])cc1)c1ccccc1 | 6.95%
O=C(O)CNC(=O)c1cccc(Cl)c1 | 12.4%
OCCCCCOCc1ccccc1 | 18.9%
Nc1ccc(C(=O)Nc2ccccn2)cc1 | -9.1%
c1ccc2c(c1)N=C(c1ccc3ccccc3c1)CC(c1cccc3ccccc13)S2 (stereo not given) | 13.2%
O=C1Cc2c(-c3ccccc3)cc(-c3ccccc3)nc2-c2ccccc2N1 | -4.2%
Nc1ccc(C(=O)NO)c(O)c1 | 6.2%
CC(=O)OC1c2ccccc2C(=O)C1(OC(C)=O)c1ccccc1 (stereo not given) | 0.7%
COc1cccc2c1[C@H]1CO[C@H]3C4C[C@H](C(=O)O)C([C@@H](C2)N13)N4C (stereo not given in full) | 3.25%
CC(=O)CC(=O)NC(C)(C)C | 16.6%
[O-][n+]1onc2c1CCC(=N\O)/C2=N/Nc1ccccc1 | -1.55%
CCOC(=O)NC(Nc1ccc([N+](=O)[O-])cc1)(C(F)(F)F)C(F)(F)F | 45.4%
CC(=O)N(C(C)=O)c1cc2c3ccccc3ccc2c2ccccc12 | 22.4%
C=CCOc1ccccc1C | -21.9%
COc1ccc(C(=O)NNC(=O)c2ccc3ccccc3c2)cc1 | 10.8%
CC(=O)Nc1ccc(F)cc1 | -38.3%
Nc1nnc2nc(C(C(=O)c3cccc(O)c3)c3nc4nnc(N)n4[nH]c3=O)c(=O)[nH]n12 | 8.65%

assay: NCI Yeast Anticancer Drug Screen. Data for the mec2-1 strain (AID 157); details: S. cerevisiae mec2-1 strain, at 50.0 µM, stronger effect = higher value
Procedure, shortened: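 Yeast mec2-1 mutant treated with compound. Readout: growth inhibition vs vehicle controls.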

SMILES | growth inhibition
CC(=O)N(C)N=Nc1ccc(C(F)(F)F)cc1 | -12.7%
O=c1oc2ccccc2cc1S(=O)(=O)c1ccc(Cl)cc1 | 0.85%
CCc1c([N+](=O)[O-])cc(C(C)(C)C)c(OC)c1[N+](=O)[O-] | -9.75%
O=C(NCCCCCCCCCCNC(=O)C12CC3CC(CC(C3)C1)C2)C12CC3CC(CC(C3)C1)C2 | -5.15%
O=C1C=CC(=NN=c2c3ccccc3oc3ccccc23)C=C1 | -3.35%
COCC/C=C\CN(C(C)C)C(C)C | -13.3%
Oc1ccc(-c2cc(-c3c(O)cc(O)cc3O)on2)cc1 | -1.45%
COc1ccc(-c2cc(=O)c3ccc(O)cc3o2)c(OC)c1OC | -10.4%
NC(=O)c1cc2ccccc2c2ccccc12 | -23.8%
CC(=O)Nc1ccc2c(c1)Cc1cccc(O)c1-2 | -7.15%
C/C(=N\NC(=S)NC(C)C)c1nc2ncccc2[nH]1 | -17.6%
COc1cc(C2c3cc4c(cc3[C@@H](Nc3ccc(C#N)cc3)C3COC(=O)[C@H]23)OCO4)cc(OC)c1O (stereo not given in full) | 89.7% (active)
CCCCCCC(C)OC(C)=O (stereo not given) | -44.5%
O=[N+]([O-])c1ccc(C=Nc2ccc3c(c2)Cc2ccccc2-3)cc1 | -16.8%
CCOC(=O)c1cnc2c(ccc3ncccc32)c1OCC | -23.1%
CC12CCCC3(CC(=O)C(C)(C)C3C(=O)C1)C2 (stereo not given) | -16.1%
NC(=S)NNC(=S)NC(=O)c1ccco1 | 5.55%
O=c1[nH]c(=O)n(C2OC(CO)C(O)C2O)cc1OCCCc1ccccc1 (stereo not given) | -1.8%
O=C(O)C(Cc1ccc2c(c1)CCC2)(Cc1ccc2c(c1)CCC2)C(=O)O | 13.3%
O=C(Oc1ccc(OC(=O)c2ccc([N+](=O)[O-])cc2)cc1)c1ccccc1 | -2.25%

SMILES | growth inhibition
CCCc1nnnn1C12CC3CC(CC(C3)C1)C2 | 18.8%
CC1CCC(C(C)C)=C(C2CCCCC2)C1 (stereo not given) | 1.65%
Cc1ccc2c(c1)CCCN2 | 11.2%
NC(=Nc1ccc([N+](=O)[O-])cc1)c1ccccc1 | 1.6%
O=C(O)CNC(=O)c1cccc(Cl)c1 | 12.3%
OCCCCCOCc1ccccc1 | 3.6%
Nc1ccc(C(=O)Nc2ccccn2)cc1 | -9.55%
c1ccc2c(c1)N=C(c1ccc3ccccc3c1)CC(c1cccc3ccccc13)S2 (stereo not given) | 5.25%
O=C1Cc2c(-c3ccccc3)cc(-c3ccccc3)nc2-c2ccccc2N1 | 39.2%
Nc1ccc(C(=O)NO)c(O)c1 | 18.9%
CC(=O)OC1c2ccccc2C(=O)C1(OC(C)=O)c1ccccc1 (stereo not given) | 11.3%
COc1cccc2c1[C@H]1CO[C@H]3C4C[C@H](C(=O)O)C([C@@H](C2)N13)N4C (stereo not given in full) | 4.4%
CC(=O)CC(=O)NC(C)(C)C | -33%
[O-][n+]1onc2c1CCC(=N\O)/C2=N/Nc1ccccc1 | -1.05%
CCOC(=O)NC(Nc1ccc([N+](=O)[O-])cc1)(C(F)(F)F)C(F)(F)F | 40.2%
CC(=O)N(C(C)=O)c1cc2c3ccccc3ccc2c2ccccc12 | -6.3%
C=CCOc1ccccc1C | -29.9%
COc1ccc(C(=O)NNC(=O)c2ccc3ccccc3c2)cc1 | 1.25%
CC(=O)Nc1ccc(F)cc1 | -25.7%
Nc1nnc2nc(C(C(=O)c3cccc(O)c3)c3nc4nnc(N)n4[nH]c3=O)c(=O)[nH]n12 | 0%
